Measurements from PubChem BioAssay (Tox21).
Inconclusive results are not listed. Calls of active or inactive are those of the source. Unless noted, calls follow the shape of the dose curve; as a rule, active = well fitted curve in the direction sought with a large enough effect in the repeat runs; inconclusive = weak or mixed curves; inactive = no such curve, though single readings can be large; an effect the other way counts as inactive or inconclusive.

What was measured:
[1] = qHTS assay to identify small molecule antagonists of the glucocorticoid receptor (GR) signaling pathway - cell viability counter screen (AID 720693); also: nearly all actives have a fitted effect of over 55% in size
[2] = qHTS assay for identifying genotoxic compounds that show differential cytotoxicity against isogenic chicken DT40 cell lines with known DNA damage response pathways - wild type cell line (AID 743012); also: nearly all actives have a fitted effect of over 60% in size; also: potency is read from the fitted curve at half-maximal effect
Summary of the method: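 Parental DNA repair-proficient DT40 cells, 300 per well, were pre-incubated ~0.5 h at 37 C/5% CO2, pin-dosed with compounds in DMSO, then incubated 40 h. Viability was read as CellTiter-Glo luminescence after 30 min at room temperature.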

[3] = qHTS assay for identifying genotoxic compounds that show differential cytotoxicity against isogenic chicken DT40 cell lines with known DNA damage response pathways - Rev3 mutant cell line (AID 743014); also: nearly all actives have a fitted effect of over 55% in size; also: potency is read from the fitted curve at half-maximal effect
[4] = qHTS assay to identify small molecule antagonists of the androgen receptor (AR) signaling pathway - cell viability counter screen (AID 743033; also: nearly all actives have a fitted effect of over 45% in size)
[5] = qHTS assay to identify small molecule antagonists of the androgen receptor (AR) signaling pathway using the MDA cell line - cell viability counter screen (AID 743041; also: nearly all actives have a fitted effect of over 45% in size)
Summary of the method: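 Viability counter screen run alongside the AR antagonist reporter: cells seeded 5 h before compound, R1881 added, 16 h incubation at 37C without CO2, fluorescent CellTiter-Fluor signal quantified.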

[6] = qHTS assay to identify small molecule antagonists of the thyroid receptor (TR) signaling pathway - cell viability counter screen (AID 743064); also: nearly all actives have a fitted effect of over 50% in size
Summary of the method: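 In rat pituitary GH3.TRE-Luc reporter cells co-exposed to compound and 1 nM T3 for 23.5 h, cytotoxicity was assessed with CellTiter-Fluor in the same wells, read by fluorescence.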

[7] = qHTS assay to identify small molecule antagonists of the thyroid receptor (TR) signaling pathway (AID 743065); also: series mostly up to about 70 µM; nearly all actives have a fitted effect of over 55% in size
Summary of the method: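 GH3.TRE-Luc rat pituitary cells carrying two TR response elements driving luciferase were plated for 4 h, given compound plus 1 nM T3 (final), and incubated 23.5 h at 37 C. ONE-Glo luminescence measured reporter inhibition; CellTiter-Fluor fluorescence tracked cytotoxicity.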

[8] = system: thyroid hormone receptor (rat, GH3 cells); test: qHTS assay to identify small molecule agonists of the thyroid receptor (TR) signaling pathway (AID 743066; calls by dose curve)
[9] = qHTS assay to identify small molecule antagonists of the estrogen receptor alpha (ER-alpha) signaling pathway - cell viability counter screen (AID 743074; calls by dose curve;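 also: HEK293 cells carrying ER-alpha-UAS-bla reporter stimulated with 17beta-estradiol; nearly all actives have a fitted effect of over 45% in size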)
[10] = qHTS assay to identify small molecule antagonists of the estrogen receptor alpha (ER-alpha) signaling pathway using the BG1 cell line - cell viability counter screen (AID 743081);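 also: compound given together with 17beta-estradiol as the ER stimulus; series mostly up to about 70 µM; nearly all actives have a fitted effect of over 45% in size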
[11] = molecular target: Estrogen receptor (Homo sapiens) (UniProt P03372); test: qHTS assay to identify small molecule antagonists of the estrogen receptor alpha (ER-alpha) signaling pathway (AID 743069; active = well fitted curve in the direction sought with a large enough effect in the signal ratio in the repeat runs, not every such curve was filed as active; the % refers to the signal ratio)
Estrogen receptor (Homo sapiens), sequence (P03372 whole entry, looked up): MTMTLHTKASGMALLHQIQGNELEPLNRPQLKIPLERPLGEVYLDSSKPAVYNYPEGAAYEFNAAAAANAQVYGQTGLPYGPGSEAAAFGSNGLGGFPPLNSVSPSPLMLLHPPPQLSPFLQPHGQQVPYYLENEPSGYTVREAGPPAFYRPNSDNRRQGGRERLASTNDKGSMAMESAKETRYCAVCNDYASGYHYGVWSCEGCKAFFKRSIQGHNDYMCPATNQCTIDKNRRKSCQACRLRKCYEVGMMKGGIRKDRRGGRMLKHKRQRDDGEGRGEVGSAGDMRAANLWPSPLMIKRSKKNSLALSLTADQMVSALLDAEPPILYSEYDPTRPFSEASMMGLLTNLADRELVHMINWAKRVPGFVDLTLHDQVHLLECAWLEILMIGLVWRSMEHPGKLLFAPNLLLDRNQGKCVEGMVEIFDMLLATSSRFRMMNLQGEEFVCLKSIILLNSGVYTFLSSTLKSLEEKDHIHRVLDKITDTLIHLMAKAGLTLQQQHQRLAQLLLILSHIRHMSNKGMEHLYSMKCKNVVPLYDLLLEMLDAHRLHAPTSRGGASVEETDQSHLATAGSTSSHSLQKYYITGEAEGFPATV
Summary of the method: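 Estradiol-stimulated ER-alpha-UAS-bla HEK293 cells, 18 hr compound exposure at 37C. LiveBLAzer B/G substrate, 2 hr RT, fluorescence read.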

[12] = molecular target: Estrogen receptor (Homo sapiens) (UniProt P03372); test: qHTS assay to identify small molecule agonists of the estrogen receptor alpha (ER-alpha) signaling pathway (AID 743075; calls by dose curve)
[13] = molecular target: Aromatase (Homo sapiens) (UniProt P11511); test: qHTS assay to identify aromatase inhibitors (AID 743083); also: series mostly up to about 70 µM; nearly all actives have a fitted effect of over 55% in size
Aromatase (Homo sapiens), sequence (P11511 whole entry, looked up): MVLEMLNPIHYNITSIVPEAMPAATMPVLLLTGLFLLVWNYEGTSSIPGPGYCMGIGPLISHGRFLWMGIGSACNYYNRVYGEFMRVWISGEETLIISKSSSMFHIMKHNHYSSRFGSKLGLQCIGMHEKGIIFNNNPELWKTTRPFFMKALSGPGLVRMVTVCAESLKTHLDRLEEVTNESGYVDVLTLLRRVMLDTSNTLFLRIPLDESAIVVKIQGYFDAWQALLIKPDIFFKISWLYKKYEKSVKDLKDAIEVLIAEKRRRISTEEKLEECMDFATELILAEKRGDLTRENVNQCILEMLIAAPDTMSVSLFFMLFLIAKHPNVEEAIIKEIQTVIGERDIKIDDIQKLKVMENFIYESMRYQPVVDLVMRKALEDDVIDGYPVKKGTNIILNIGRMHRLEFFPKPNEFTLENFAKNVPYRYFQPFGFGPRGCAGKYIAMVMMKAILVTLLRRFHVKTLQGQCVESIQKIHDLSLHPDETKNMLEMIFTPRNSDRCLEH

[14] = qHTS assay for identifying genotoxic compounds that show differential cytotoxicity against isogenic chicken DT40 cell lines with known DNA damage response pathways - Rad54/Ku70 mutant cell line (AID 743015); also: nearly all actives have a fitted effect of over 60% in size; also: potency is read from the fitted curve at half-maximal effect
[15] = molecular target: Androgen receptor (Homo sapiens) (UniProt P10275); test: qHTS assay to identify small molecule antagonists of the androgen receptor (AR) signaling pathway (AID 743035; active = well fitted inhibition curve with a large enough effect in the signal ratio in the repeat runs, not every such curve was filed as active; the % refers to the signal ratio)
Androgen receptor (Homo sapiens), sequence (P10275 whole entry, looked up): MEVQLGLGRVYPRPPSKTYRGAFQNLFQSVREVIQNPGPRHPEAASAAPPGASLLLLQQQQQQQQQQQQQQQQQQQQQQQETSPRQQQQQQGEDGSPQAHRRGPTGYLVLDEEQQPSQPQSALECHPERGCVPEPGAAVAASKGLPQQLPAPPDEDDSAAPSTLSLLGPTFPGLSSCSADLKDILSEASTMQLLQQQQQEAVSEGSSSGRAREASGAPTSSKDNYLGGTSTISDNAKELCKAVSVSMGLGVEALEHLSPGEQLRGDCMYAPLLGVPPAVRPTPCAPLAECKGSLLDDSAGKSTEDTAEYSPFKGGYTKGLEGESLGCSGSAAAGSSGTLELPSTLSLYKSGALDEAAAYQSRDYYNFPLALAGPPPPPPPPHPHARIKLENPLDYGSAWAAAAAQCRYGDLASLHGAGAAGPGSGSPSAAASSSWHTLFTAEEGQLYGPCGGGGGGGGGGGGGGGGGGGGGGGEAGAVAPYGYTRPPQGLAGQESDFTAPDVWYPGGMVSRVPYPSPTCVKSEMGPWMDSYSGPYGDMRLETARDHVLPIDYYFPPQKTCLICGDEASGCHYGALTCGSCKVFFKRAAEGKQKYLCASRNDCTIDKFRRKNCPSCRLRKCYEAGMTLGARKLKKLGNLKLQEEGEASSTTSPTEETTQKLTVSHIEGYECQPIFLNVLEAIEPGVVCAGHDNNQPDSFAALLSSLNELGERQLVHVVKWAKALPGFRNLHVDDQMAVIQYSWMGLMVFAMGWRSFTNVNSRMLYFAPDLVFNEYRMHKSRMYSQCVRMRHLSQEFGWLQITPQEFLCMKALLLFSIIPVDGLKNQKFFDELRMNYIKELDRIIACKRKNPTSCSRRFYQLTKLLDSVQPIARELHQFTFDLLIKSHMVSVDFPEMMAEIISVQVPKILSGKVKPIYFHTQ
Summary of the method: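 HEK293 cells stably carrying a UAS-driven beta-lactamase reporter (AR-UAS-bla GripTite) were plated for 4 h at 37C, then given compound and the agonist R1881 and incubated 16 h. Reporter activity was read by LiveBLAzer B/G FRET fluorescence after 2 h at room temperature.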

[16] = molecular target: Androgen receptor (Homo sapiens) (UniProt P10275); test: qHTS assay to identify small molecule agonists of the androgen receptor (AR) signaling pathway (AID 743036; active = well fitted activation curve with a large enough effect in the signal ratio in the repeat runs, with a control signal flat, not every such curve was filed as active; the % refers to the signal ratio)
Summary of the method: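 Cell-based FRET reporter assay: HEK293 line with a UAS-beta-lactamase construct, compounds added in DMSO, 16 h exposure at 37C, then 2 h substrate step at room temperature and fluorescence intensity read.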

[17] = molecular target: Androgen receptor (Homo sapiens) (UniProt P10275); test: qHTS assay to identify small molecule agonists of the androgen receptor (AR) signaling pathway using the MDA cell line (AID 743040; also: nearly all actives have a fitted effect of over 20% in size)
Summary of the method: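 Luminescence from ONE-Glo, read after 30 min at room temperature, reflects MMTV-driven luciferase in MDA-kb2 cells (AR- and GR-responsive). Treatment lasted 16 h at 37C, 0% CO2.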

[18] = molecular target: Androgen receptor (Homo sapiens) (UniProt P10275); test: qHTS assay to identify small molecule antagonists of the androgen receptor (AR) signaling pathway using the MDA cell line (AID 743042; also: nearly all actives have a fitted effect of over 55% in size)
Summary of the method: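 MDA-kb2 cells (human breast carcinoma, stably carrying an MMTV-luciferase reporter responsive to AR and GR) were plated at 3,000 cells/well and preincubated 5 hr at 37C, then given compound plus R1881 agonist for 16 h. ONE-Glo luminescence was read.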

[19] = molecular target: Estrogen receptor (Homo sapiens) (UniProt P03372); test: qHTS assay to identify small molecule agonists of the estrogen receptor alpha (ER-alpha) signaling pathway using the BG1 cell line (AID 743079); also: nearly all actives have a fitted effect of over 20% in size; also: potency is read from the fitted curve at half-maximal effect
[20] = qHTS assay to identify small molecule antagonists of the estrogen receptor alpha (ER-alpha) signaling pathway using the BG1 cell line (AID 743080; calls by dose curve;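 also: BG1 cells stimulated with 17beta-estradiol alongside compound; series mostly up to about 70 µM; nearly all actives have a fitted effect of over 25% in size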)
Summary of the method: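 Luminescence from a 4×ERE-luciferase reporter in BG1-Luc-4E2 cells served as read-out. Cells, pre-cultured 5 days in stripped-serum phenol-red-free medium, were exposed to compound with 17beta-estradiol co-stimulation for 21.5 h at 37 C.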

Measured: Potency

Cc1cc(N)no1
inactive: [1] | [2] | [3] | [4] | [5] | [6] | [7] | [8] | [9] | [10]

CC(C)(C)c1ccc(N)cc1
inactive: [1] | [2] | [3] | [4] | [5] | [6] | [7] | [8] | [11] | [9] | [12] | [10] | [13]

CCCCCCCCC1CO1 (stereo not drawn)
inactive: [1] | [2] | [14] | [4] | [15] | [16] | [17] | [5] | [18] | [6] | [7] | [8] | [9] | [10] | [13]

CC(=O)c1c(C)cc(C(C)(C)C)cc1C
inactive: [1] | [2] | [3] | [4] | [5] | [6] | [7] | [8] | [9] | [10] | [13]

C=CCn1cc[n+](C)c1
inactive: [1] | [2] | [14] | [4] | [5] | [6] | [7] | [8] | [11] | [9] | [12] | [19] | [20] | [10] | [13]

C=CCCCCCCCCCCCCCC
inactive: [1] | [2] | [3] | [4] | [5] | [7] | [8] | [11] | [9] | [12] | [19] | [20] | [10] | [13]

O=S(=O)(O)CC(O)CCl (stereo not drawn)
inactive: [1] | [3] | [14] | [4] | [5] | [6] | [7] | [8] | [11] | [9] | [12] | [19] | [20] | [10] | [13]

CCCCCCCCCCCBr
inactive: [1] | [2] | [14] | [4] | [5] | [6] | [7] | [8] | [9] | [12] | [19] | [20] | [10] | [13]

O=C1c2ccccc2C(=O)N1CO
inactive: [1] | [3] | [14] | [4] | [15] | [16] | [17] | [5] | [18] | [6] | [7] | [8] | [11] | [9] | [12] | [19] | [20] | [10] | [13]

CCCCCCCCCCCCCCCC(=O)OC
inactive: [1] | [2] | [4] | [5] | [6] | [7] | [8] | [11] | [9] | [12] | [19] | [20] | [10] | [13]

O=C(O)CCCCCCCCCC(=O)O
active: [3] 34.4 µM | [14] 27.3 µM
inactive: [1] | [4] | [17] | [5] | [18] | [8] | [9] | [12] | [19] | [20] | [10] | [13]

CCCC(=O)CC
inactive: [1] | [2] | [14] | [4] | [5] | [6] | [7] | [8] | [9] | [12] | [10] | [13]
active: [19] 28.1 µM

Cc1nnc(C(=O)NC(C)(C)c2nc(C(=O)NCc3ccc(F)cc3)c(O)c(=O)n2C)o1
inactive: [1] | [2] | [4] | [5] | [6] | [7] | [8] | [9] | [10]

COC(=O)N/N=C/c1c[n+]([O-])c2ccccc2[n+]1[O-]
inactive: [1] | [2] | [4] | [5] | [6] | [7] | [8] | [9] | [12] | [19] | [20] | [10] | [13]

c1coc(Cn2cccc2)c1
inactive: [1] | [2] | [14] | [4] | [5] | [7] | [8] | [9] | [12] | [19] | [20] | [10] | [13]

CCOC(=O)c1ccc(N(C)C)cc1
active: [19] 54.5 µM
inactive: [1] | [2] | [14] | [4] | [5] | [7] | [8] | [9] | [12] | [10] | [13]

CC(C)(C)C(=O)CCc1ccc(Cl)cc1
inactive: [1] | [2] | [14] | [4] | [5] | [7] | [8] | [11] | [9] | [12] | [19] | [20] | [10] | [13]

N=C(N)N
inactive: [1] | [2] | [14] | [4] | [5] | [6] | [9] | [10] | [13]

CC(=O)Nc1ccc(OCCOCCOc2ccc(NC(C)=O)cc2)cc1
inactive: [1] | [3] | [14] | [4] | [5] | [6] | [7] | [8] | [11] | [9] | [12] | [19] | [20] | [10] | [13]

CN1C(CCl)Nc2cc(Cl)c(S(N)(=O)=O)cc2S1(=O)=O (stereo not drawn)
inactive: [1] | [4] | [5] | [11] | [9] | [12] | [19] | [20] | [10] | [13]
active: [2] 26.6 µM | [14] 29.8 µM

O=c1[nH]c(=O)c2cn[nH]c2[nH]1
inactive: [1] | [2] | [4] | [5] | [6] | [9] | [10] | [13]

CN(C)CCc1c[nH]c2ccc(CS(=O)(=O)N3CCCC3)cc12
inactive: [1] | [3] | [14] | [4] | [5] | [6] | [7] | [8] | [11] | [9] | [12] | [19] | [20] | [10] | [13]

Cc1ccc2ccccc2n1
inactive: [1] | [2] | [14] | [4] | [5] | [6] | [7] | [8] | [9] | [10] | [13]
